Pf growth 96h: P. falciparum growth inhibition at 96 hour, primary screen for plastid delayed-death inhibitors | P. falciparum luciferase reporter growth, 96 h | Potency, µM (titrated, usually from 28.7 µM), usual class: inhibitors | 6.9% of 320,000 active
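Parasite growth measured via integrated firefly luciferase reporter in P. falciparum. Infected erythrocytes at 2% hematocrit, 0.05% parasitemia final were treated 96 hours at 37 C under 5% CO2, and luminescence was read.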
NS1 function inh: blocks influenza NS1 protein function; Potency, µM (series often up to 46.1 µM); 0.4% of 270,000 active; AID 2326; calls by dose curve; also: actives are rising curves; nearly all actives have a fitted effect of over 50% in size
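A cell-based growth assay was used: compounds that relieve NS1-induced slow growth of budding yeast raise OD600. Assay medium was yeast nitrogen base with ammonium sulphate and -URA supplement, pH 6.0, with 2% galactose.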
Sm TGR inh: S. mansoni TGR enzyme inhibition | Q962Y6 | purified TGR, DTNB reduction, TNB absorbance 405 nm | Potency, µM (series often up to 114 µM), usual class: inhibitors | 3% of 360,000 active | AID 485364; also: nearly all actives have a fitted effect of over 60% in size
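TGR 20 nM + NADPH 100 uM (dispensed conc.), cpd preinc 15 min RT; start with NADPH (500 uM addition) then DTNB (15 mM addition). Kinetic TNB absorbance, 405 nm filter. Four-parameter Hill fit across titration.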
CHX counter: counter-screen hit for Shiga toxin inhibitors, cycloheximide; cell reporter, cycloheximide protein synthesis inhibition counterscreen; max response, %; AID 2314; 12% of 300,000 active; in the data active = max response mostly above about 13%, no sharp cut-off; inactive = mostly below about 14%; also: read at 38.3 µM for the half of the compounds with a filed dose
Pf growth 48h: inhibits P. falciparum growth in the first generation, 48 h | P. falciparum luciferase growth in erythrocytes, 48 h | Potency, µM (titrated, usually from 28.7 µM), hits mostly inhibitors | 5.9% of 310,000 active | AID 504832
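Read-out is firefly luciferase luminescence from an integrated reporter in P. falciparum, so falling signal marks reduced parasite growth. Infected erythrocytes were at 2% hematocrit and 0.1% parasitemia (final) in Albumax-supplemented RPMI 1640.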
Shiga inhibitor: blocks Shiga toxin action in Vero cells | Vero cells, Shiga toxin protein synthesis inhibition reporter | inhibition, % at 38.7 µM | 9.2% of 290,000 active | AID 2315; in the data active = inhibition mostly above about 28%, no sharp cut-off; inactive = mostly below about 43%
Hits are given with their value; . = inactive; ? = inconclusive; / = not tested or not shown. An excerpt weighted towards active compounds, which were near 21% of everything screened. Unless noted, calls follow the shape of the dose curve; as a rule, active = well fitted curve in the direction sought with a large enough effect; inconclusive = small, poorly fitted or top-dose-only effect, or another doubt; inactive = no such curve, though single readings can be large; an effect the other way counts as inactive or inconclusive.

SMILES	Pf growth 96h	NS1 function inh	Sm TGR inh	CHX counter	Pf growth 48h	Shiga inhibitor
COc1ccccc1N/N=C1\COC(C)(C)CC1=O	.	.	.	34	.	137
COC(=O)C1=C(C)NC(C)=C(C(=O)OC)C1c1ccccc1OCc1c(C)no[n+]1[O-]	.	.	.	.	11.7µM	.
NC(=O)C1(N2CCCCC2)CCN(C(=S)NCCc2ccccc2)CC1	?	/	.	.	.	.
O=C(c1ccco1)N1CCN(C(=O)C2Cc3ccccc3CN2S(=O)(=O)c2ccc(F)cc2)CC1 (stereo not drawn)	.	.	50µM	.	?	.
CC(C)OC(=O)c1cn(-c2ccccc2)nc1-c1ccco1	.	.	5µM	.	10µM	.
COC(=O)c1ccc(NC(=O)CSc2nnc3c4ccccc4n(C(C)C)c3n2)cc1	/	/	.	/	/	/
O=C(Nc1ccc(F)cc1F)c1csc(-c2ccccc2)n1	.	.	.	24	.	70
Oc1cccc(Nc2nc(NCC3CCCO3)c3ccccc3n2)c1 (stereo not drawn)	.	.	.	.	0.37µM	.
CCCCCC(=O)NC(=S)Nc1cccc(C(C)=O)c1	?	.	?	23	.	32
Cc1oc2cc3oc(=O)c(CC(=O)NCc4ccccc4)c(C)c3cc2c1C	/	/	.	/	/	/
O=C(Nc1ccc(Cl)c(Cl)c1)Nc1ccccn1	.	.	.	46	.	66
O=C(O)CC(NS(=O)(=O)c1ccc(Br)s1)c1ccccc1 (stereo not drawn)	/	/	.	/	/	/
Cc1ccc(Cl)cc1NC(=S)N(Cc1cccnc1)Cc1ccccc1Cl	.	/	.	.	13µM	.
O=C(NCCc1ccc2c(c1)OCCO2)c1cc(F)cc(F)c1	.	.	.	24.6	.	20.6
CCC(OC(=O)c1ccco1)C(=O)NCc1ccc(OC)cc1 (stereo not drawn)	.	.	.	.	.	.
CCOC(=O)C1(Cc2ccccc2)CCN(Cc2cn[nH]c2-c2ccccc2)CC1	.	.	.	.	?	.
Cc1ccc(CNC(=O)c2cnc3ccccc3n2)cc1	.	.	.	.	.	.
CCOc1cc(C(=O)Nc2ccc3c(c2)n(C)c(=O)c(=O)n3C)cc(OCC)c1OCC	/	/	.	/	/	/
O=c1oc2cc(O)ccc2cc1-c1ccccc1	.	.	.	38	.	54
O=C(CN1CCN(c2ccc(Cl)cc2)CC1)Nc1ccc(Cl)c(C(F)(F)F)c1	/	/	.	/	/	/
Cc1cccc(Nc2nc(C)cc(C)n2)c1	?	.	.	15	?	24
Cc1nc(SCC(=O)Nc2cc(C(N)=O)cc(C(N)=O)c2)c2c(C)c(C)sc2n1	.	.	.	.	.	.
CC(=O)c1ccccc1N(C(=O)c1ccco1)C(C(=O)NC1CCCC1)c1ccc(N2CCOCC2)cc1 (stereo not drawn)	.	.	.	.	?	.
CCOC(=O)c1sc(=S)n(Cc2ccccc2)c1C	.	.	.	.	.	.
Cn1c(=O)c2c(ncn2CN2CCN(Cn3cnc4c3c(=O)n(C)c(=O)n4C)CC2)n(C)c1=O	/	.	/	/	/	/
SMILES	Pf growth 96h	NS1 function inh	Sm TGR inh	CHX counter	Pf growth 48h	Shiga inhibitor
COc1ccc(N2CCN(C(=O)CS(=O)(=O)c3cccc4nsnc34)CC2)cc1	/	/	50µM	/	/	/
CCOC(=O)CSc1nc2c([nH]c3ccccc32)c(=O)n1-c1ccc(OCC)cc1	/	/	.	/	/	/
CC(C)Cn1c(=O)c(C(=O)Nc2ccccc2S(N)(=O)=O)c(O)c2ccccc21	.	.	.	.	.	.
CCCCN(C)CCNC(=O)c1c2c(nc3ccccc13)C(=O)N(C1CCCCC1)C2	/	/	.	/	/	/
O=C(NCc1ccco1)c1ccc(=O)[nH]n1	.	.	.	.	.	.
CC(=O)Nc1ccc(S(=O)(=O)NNc2cccc(C)c2)cc1	.	.	14µM	.	.	.
C[C@H](CN1c2ccccc2Sc2cccnc21)N(C)C	6µM	/	/	/	?	/
CCC(=O)Nc1cccc(C(=O)/C=C/c2ccc(F)cc2)c1	?	.	?	17.1	?	.
CC(Sc1ccc2ccccc2c1)C(=O)NC(N)=O (stereo not drawn)	.	/	.	.	.	.
Cc1cc(=O)n2nc(N3CCC(C(=O)Nc4ccc(C)c(Cl)c4)CC3)sc2n1	/	/	.	/	/	/
CCOC(=O)C1CCCN(C(=O)C2CCN(S(=O)(=O)c3ccc4ccccc4c3)CC2)C1 (stereo not drawn)	.	.	.	.	.	.
Cc1ccccc1N=Nc1c(C)[nH]n(C(N)=S)c1=O	?	.	.	20	?	67
O=C(NCc1nc2ccccc2[nH]1)c1ccccc1F	.	.	.	33.2	.	72.0
CCS(=O)(=O)CCSc1nc2ccccc2o1	.	.	.	.	.	.
Cc1ccc(CNC(=O)CSc2nc3[nH]ncc3c(=O)[nH]2)cc1	.	.	.	.	.	.
CCn1c(SCc2ccc(F)cc2)nc2ccccc2c1=O	.	.	.	.	.	.
O=C(/C=C/c1ccc(Cl)cc1)N(Cc1ccccc1)c1ccccn1	.	.	/	21.1	?	106.8
CCCNC(=O)c1ccc(CN2CCc3ccccc3C2)cc1	.	.	.	.	10µM	.
O=C(Nc1ccc2c(c1)OCCO2)C1CCN(C(=O)c2ccccc2)CC1	?	.	.	20.5	.	105.7
COc1ccc(C2C(C(=O)Nc3cc(OC)c(OC)c(OC)c3)c3ccccc3C(=O)N2C)cc1OC (stereo not drawn)	.	/	.	.	12µM	.
CC1(OC(=O)C2CCCC2)C(=O)C=C2C=C(c3ccsc3)N(C3CCCC3)C=C2C1=O (stereo not drawn)	10.4µM	.	.	.	?	.
COc1ccc(-n2c(SCC(=O)N3CCC(C)CC3)nc3c([nH]c4ccccc43)c2=O)cc1	/	/	.	/	/	/
CC(NC(=O)c1ccco1)C(=O)OCC(=O)c1ccc(Cl)s1 (stereo not drawn)	.	/	?	.	.	.
O=C(Cc1ccc(Br)cc1)N1CCCCCC1	.	.	.	46	.	60
O=c1cc(-c2ccccc2)oc2cc(O)ccc12	/	/	/	51	/	77
Cc1cccc(CNC(=O)c2ccc3nc(-c4ccccc4)c(-c4ccccc4)nc3c2)c1	/	/	.	/	/	/
O=C(CSc1ccccc1)N1CCC2(CC1)OCCO2	/	.	.	36	.	54
C[n+]1cc(-c2ccccc2)n2c1CCCCC2	1.65µM	.	.	.	?	.
